Data on 28 molecules can be found in PubChem BioAssay (EPA / NIEHS).

Assay [1] in a line: Tanguay_ZF_120hpf_TR_legacy: (Legacy) Oregon State University Tanguay Lab 120 Hour Post-fertilization zebrafish Assay for Touch Response (AID 2283667). In outline:
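Tropical 5D wild-type zebrafish embryos were exposed statically in sealed, foil-covered plates at 28C until 120 hpf, with 0.64% (vol/vol) final DMSO. Touch response was scored as present or absent; embryos that died were not scored.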

Read-out in assay [2]: xenobiotic metabolism (CYP2C9), CYP2C9 (gene 1559)
As to the kind of experiment: CLD_CYP2C9_6hr: CellzDirect (CLD) Gene Expression Assay for xenobiotic metabolism (CYP2C9) at 6 hours (AID 2283664). In outline: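 Primary human hepatocytes dosed daily with test chemicals at multiple concentrations; harvested at 6 h. CYP2C9 mRNA induction measured by qNPA chemiluminescence. Gain of signal fitted against 0.2% DMSO vehicle; cytotoxicity annotated from phase-contrast morphology.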

Read-out in assay [3]: alkyl and aryl transferase (GSTA2), GSTA2 (gene 2939)
As to the kind of experiment: CLD_GSTA2_6hr: CellzDirect (CLD) Gene Expression Assay for alkyl and aryl transferase (GSTA2) at 6 hours (AID 2283666). On the procedure:
(§1) CLD_6hr is a cell-based, multiplexed-readout assay that uses hepatocyte, a human liver primary cell, with measurements taken at 6 hours after chemical dosing in a 96-well plate.CLD_GSTA2_6hr is one of 16 assay component(s) measured or calculated from the CLD_6hr assay. It is designed to make measurements of mRNA induction, a form of inducible reporter, as detected with chemiluminescence signals by Quantitative Nuclease Protection Assay (qNPA) technology.Data from the assay component CLD_GSTA2_6hr was analyzed at the endpoint, CLD_GSTA2_6hr, in the positive analysis fitting direction relative to DMSO as the negative control and baseline of activity. Using a type of inducible reporter, gain-of-signal activity can be used to understand changes in the reporter gene as they relate to the gene GSTA2. Furthermore, this assay endpoint can be referred to as a primary readout. To generalize the intended target to other relatable targets, this assay endpoint is annotated to the transferase intended target family, where subfamily is alkyl and aryl transferase.
(§2) Human hepatocyte cultures were treated daily for two consecutive days with fresh dosing solutions containing appropriate concentrations of the 320 ToxCast chemicals (chemical identities were blinded to CellzDirect and other ToxCast collaborators), vehicle control (0.2% DMSO), and positive control inducers as summarized in Table 1. […] These replicate data, coupled with internal replicates designed within the blinded ToxCast chemical library, provided additional data to evaluate interindividual differences between hepatocyte preparations and their potential impact on chemical profiles.Cell morphology and integrity were evaluated using phase-contrast microscopy as an indicator of hepatocyte cell health (Tyson & Green, 1987). Cultures for each treatment group (i.e., media, vehicle [0.2% DMSO], positive control inducers [multiple concentrations], and the ToxCast chemicals [multiple concentrations]) were observed and cell morphology was assessed relative to vehicle control cultures at each harvest time point (0, 6, 24, or 48 h). […] Images were evaluated at the conclusion of the study to assess changes in cell integrity and account for the effects of chemical exposure on uncharacteristic changes in concentration-dependent gene expression profiles. […]

Read-out in assay [4]: organic anion transporter (SLCO1B1), SLCO1B1 (gene 10599)
As to the kind of experiment: CLD_SLCO1B1_6hr: CellzDirect (CLD) Gene Expression Assay for organic anion transporter (SLCO1B1) at 6 hours (AID 2283668).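 Further: active means mRNA induction above DMSO baseline.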 The method, then: as §1, with “plate.CLD_SLCO1B1_6hr” for “plate.CLD_GSTA2_6hr”, “CLD_SLCO1B1_6hr” for “CLD_GSTA2_6hr”, “CLD_SLCO1B1_6hr,” for “CLD_GSTA2_6hr,”, “SLCO1B1.” for “GSTA2.”, “transporter” for “transferase”, “organic anion transporter.” for “alkyl and aryl transferase.”
(§3) Human hepatocyte cultures were treated daily for two consecutive days with fresh dosing solutions containing appropriate concentrations of the 320 ToxCast chemicals (chemical identities were blinded to CellzDirect and other ToxCast collaborators), vehicle control (0.2% DMSO), and positive control inducers as summarized in Table 1. […] These replicate data, coupled with internal replicates designed within the blinded ToxCast chemical library, provided additional data to evaluate interindividual differences between hepatocyte preparations and their potential impact on chemical profiles.Cell morphology and integrity were evaluated using phase-contrast microscopy as an indicator of hepatocyte cell health (Tyson & Green, 1987). Cultures for each treatment group (i.e., media, vehicle [0.2% DMSO], positive control inducers [multiple concentrations], and the ToxCast chemicals [multiple concentrations]) were observed and cell morphology was assessed relative to vehicle control cultures at each harvest time point (0, 6, 24, or 48 h). […]

Read-out in assay [5]: sulfotransferase (SULT2A), SULT2A1 (gene 6822)
As to the kind of experiment: CLD_SULT2A_6hr: CellzDirect (CLD) Gene Expression Assay for sulfotransferase (SULT2A) at 6 hours (AID 2283669).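 Further: hits raise transcript level above the DMSO vehicle baseline.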 The method, then:
as §1, with “plate.CLD_SULT2A_6hr” for “plate.CLD_GSTA2_6hr”, “CLD_SULT2A_6hr” for “CLD_GSTA2_6hr”, “CLD_SULT2A_6hr,” for “CLD_GSTA2_6hr,”, “SULT2A1.” for “GSTA2.”, “sulfotransferase.” for “alkyl and aryl transferase.”
as §2

Read-out in assay [6]: glucuronosyltransferase (UGT1A1), UGT1A1 (gene 54658)
Nature of the assay: CLD_UGT1A1_6hr: CellzDirect (CLD) Gene Expression Assay for glucuronosyltransferase (UGT1A1) at 6 hours (AID 2283672). In outline: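 Primary human hepatocytes from two donor preparations, dosed with fresh solutions in 0.2% DMSO, harvested at 6 h. UGT1A1 mRNA measured by qNPA chemiluminescence; induction fitted upward versus DMSO.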

Read-out in assay [7]: xenobiotic metabolism (CYP1A1), CYP1A1 (gene 1543)
As to the kind of experiment: CLD_CYP1A1_24hr: CellzDirect (CLD) Gene Expression Assay for xenobiotic metabolism (CYP1A1) at 24 hours (AID 2283673). The method, then:
CLD_24hr is a cell-based, multiplexed-readout assay that uses hepatocyte, a human liver primary cell, with measurements taken at 24 hours after chemical dosing in a 96-well plate.CLD_CYP1A1_24hr is one of 16 assay component(s) measured or calculated from the CLD_24hr assay. It is designed to make measurements of mRNA induction, a form of inducible reporter, as detected with chemiluminescence signals by Quantitative Nuclease Protection Assay (qNPA) technology.Data from the assay component CLD_CYP1A1_24hr was analyzed at the endpoint, CLD_CYP1A1_24hr, in the positive analysis fitting direction relative to DMSO as the negative control and baseline of activity. Using a type of inducible reporter, gain-of-signal activity can be used to understand changes in the reporter gene as they relate to the gene CYP1A1. Furthermore, this assay endpoint can be referred to as a primary readout. To generalize the intended target to other relatable targets, this assay endpoint is annotated to the cyp intended target family, where subfamily is xenobiotic metabolism.
as §3

Read-out in assay [8]: xenobiotic metabolism (CYP1A2), CYP1A2 (gene 1544)
Nature of the assay: CLD_CYP1A2_6hr: CellzDirect (CLD) Gene Expression Assay for xenobiotic metabolism (CYP1A2) at 6 hours (AID 2283663).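 On AC50: potency is for induction meaning a rise in mRNA above DMSO.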 In outline: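 Primary human hepatocytes from two donor preparations, dosed daily with multiple concentrations in 0.2% DMSO and harvested at 6 h. CYP1A2 mRNA induction measured by chemiluminescent qNPA, gain of signal fitted against DMSO; cytotoxicity flagged morphologically.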

Assay [9] in a line: CLD_ACTIN_24hr: CellzDirect (CLD) Gene Expression Assay for Baseline Control (Actin) at 24 hours (AID 2283670). On the procedure: CLD_24hr is a cell-based, multiplexed-readout assay that uses hepatocyte, a human liver primary cell, with measurements taken at 24 hours after chemical dosing in a 96-well plate.CLD_ACTIN_24hr is one of 16 assay component(s) measured or calculated from the CLD_24hr assay. It is designed to make measurements of mRNA induction, a form of inducible reporter, as detected with chemiluminescence signals by Quantitative Nuclease Protection Assay (qNPA) technology.Data from the assay component CLD_ACTIN_24hr was analyzed at the endpoint, CLD_ACTIN_24hr, in the positive analysis fitting direction relative to DMSO as the negative control and baseline of activity. […] Furthermore, this assay endpoint can be referred to as a secondary readout, because this assay has produced multiple assay endpoints where this one serves a background control function. […]
Human hepatocyte cultures were treated daily for two consecutive days with fresh dosing solutions containing appropriate concentrations of the 320 ToxCast chemicals (chemical identities were blinded to CellzDirect and other ToxCast collaborators), vehicle control (0.2% DMSO), and positive control inducers as summarized in Table 1. […] Images were evaluated at the conclusion of the study to assess changes in cell integrity and account for the effects of chemical exposure on uncharacteristic changes in concentration-dependent gene expression profiles. […]

Records with an inconclusive call do not appear. Active and inactive are the calls of the source. How the source made its calls: active means hit-call score of the fitted dose curve at least 0.9, where 1 is the maximum; inconclusive means response in the unintended direction; inactive means score below 0.9.

Usually AC50 stands for the concentration giving half of the maximal activity seen.

Regarding `O=C(O)C(F)(F)C(F)(F)C(F)(F)C(F)(F)C(F)(F)C(F)(F)C(F)(F)C(F)(F)F`, the call in [1] was inactive.
As to `CCC(C)(c1ccc(O)cc1)c1ccc(O)cc1`, the AC50 in [1] was 42.4 µM (active).
Turning to `Cc1cc2c3c(c1)C(c1ccccc1)=N[C@@H](NC(=O)c1ccncc1)C(=O)N3CC2`, the outcome in [1] was inactive.
Regarding `ClC1=C(Cl)[C@]2(Cl)[C@@H]3[C@H]4C[C@H]([C@@H]5O[C@H]45)[C@@H]3[C@@]1(Cl)C2(Cl)Cl`, the AC50 in [1] was 81.5 µM (active).
Regarding `CCOP(=S)(OCC)SCSC(C)(C)C`, the outcome in [1] was inactive.
Regarding `Nn1cnnc1`, the result in assay [1] was inactive.
In the case of `O=S(=O)(O)C(F)(F)C(F)(F)C(F)(F)C(F)(F)C(F)(F)C(F)(F)F`, the AC50 in assay [1] is 25.9 µM (active).
As for `CCC(=O)O[C@H]1CC[C@H]2[C@@H]3CCC4=CC(=O)CC[C@]4(C)[C@H]3CC[C@]12C`, the molecule was classed as inactive in [1].
In the case of `CCC(C)c1cc([N+](=O)[O-])cc([N+](=O)[O-])c1O` (centres undefined), the call in [1] was inactive.
As to `Oc1ccc(C(c2ccc(O)cc2)(C(F)(F)F)C(F)(F)F)cc1`, the AC50 in [1] is 52.8 µM (active).
In the case of `ClC1=C(Cl)[C@]2(Cl)[C@@H]3[C@@H](Cl)[C@H]4O[C@H]4[C@@H]3C1(Cl)C2(Cl)Cl`, in assay [1], the molecule was called inactive.
Same read-out and setting: the same measure for `CCCCCCCCCC[N+](C)(C)CCCCCCCCCC`: “inactive”; for `O=C(NC(=O)c1c(F)cccc1F)Nc1cc(Cl)c(OC(F)(F)C(F)F)c(Cl)c1`: “inactive”.
For `ClC1=C(Cl)[C@]2(Cl)[C@@H]3[C@@H]4C[C@@H]([C@H]5O[C@@H]45)[C@@H]3[C@@]1(Cl)C2(Cl)Cl`, in assay [1], the outcome was inactive.
For `CCC(C)(CC)c1cc(NC(=O)c2c(OC)cccc2OC)on1`, the result in assay [2], in [3], in [1], in assay [4], in assay [5] and in assay [6] was inactive. The AC50 in assay [7] was 20 µM (active).
For the molecule `CN(C)c1nc(=O)n(C2CCCCC2)c(=O)n1C`, the call in [8], in assay [2], in [3], in assay [5], in assay [9] and in [6] was inactive.
Take `Clc1ccc(C(Cl)(Cl)Cl)cc1`: in assay [1], the call was inactive.
Turning to `CC(C)(O)C(=O)Nc1ccc([N+](=O)[O-])c(C(F)(F)F)c1`, the outcome in [1] was inactive.
Take `CCNc1nc(NC(C)C)nc(SC)n1`: the AC50 in assay [8] was 0.262 µM (active); in assay [7], 3.97 µM (active). For the same molecule, the result in [3], in assay [1], in [5] and in [6] was inactive.
`c1ccc(-c2ccccc2)cc1`: the molecule was called inactive in assay [1].
As for `Cc1ccccc1CO[C@@H]1C[C@@]2(C(C)C)CC[C@]1(C)O2`, the molecule was classed as inactive in assay [8], in assay [3], in [1], in assay [4], in assay [5] and in [6]. Moreover, the call in assay [7] was inactive.
Take `CCSC(=O)N(CC)C1CCCCC1`: the result in assay [8], in assay [2], in assay [4], in assay [9] and in assay [6] was inactive.
Regarding `CC(C)(c1ccccc1)c1ccc(O)cc1`, the call in assay [1] was inactive.
Take `C[C@]12CCC(=O)C=C1CC[C@@H]1[C@@H]2CC[C@]2(C)C(=O)CC[C@@H]12`: the AC50 in [1] is 26.8 µM (active).
Take `CCOCCOC(C)=O`: the molecule was called inactive in assay [1].
Take `COc1ccc(O)c(C(C)(C)C)c1`: in assay [1], the molecule was called inactive.
For `NS(=O)(=O)C(F)(F)C(F)(F)C(F)(F)C(F)(F)C(F)(F)C(F)(F)C(F)(F)C(F)(F)F`, the result in assay [1] was inactive.
Turning to `CCCN(CCC)N=O`, the call in assay [1] was inactive.
